# Experimental data from the supplement of paper PMC10981050.
# Several values for one entry are separate records, joined by “and”; a condition that tells them apart may be missing. Identical values can stand only once. Counter-ions that a name gives are not always drawn.
# How the values were obtained:
# Assay in all cases: cell viability relative to vehicle control; higher = less cytotoxic
# Details in all cases: 10 µM
# K562 = test system: K562
# In short: (§1)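 Mutant clones made by CRISPR editing and their isogenic wild-type counterparts, from four leukaemia lines, were exposed to a single 10 µM dose of each library compound for 48 h. The supernatant was then removed and CellTiter-Glo luminescence was read. Viability was reported as percent of the on-plate vehicle control.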
# MARIMO = test system: MARIMO
# In short: as §1
# MOLM14 = test system: MOLM14
# In short: as §1
# OCI-AML2 = test system: OCI-AML2
# In short: as §1
SMILES,cell viability (K562; SRSF2 genotype: SRSF2 P95H/wt),cell viability (K562; SRSF2 genotype: SRSF2 wt/wt),cell viability (MARIMO; SRSF2 genotype: SRSF2 P95H/wt),cell viability (MARIMO; SRSF2 genotype: SRSF2 wt/wt),cell viability (MOLM14; SRSF2 genotype: SRSF2 P95H/wt),cell viability (MOLM14; SRSF2 genotype: SRSF2 wt/wt),cell viability (OCI-AML2; SRSF2 genotype: P95H/wt),cell viability (OCI-AML2; SRSF2 genotype: wt/wt)
Cc1ccc(Sc2cncc3sc(C(N)=O)cc23)cc1,91.6% and 90.7%,90.6%,95.7%,102%,89.3%,100%,68.8%,69.4%
COC(=O)Nc1nc2cc(Sc3ccccc3)ccc2[nH]1 [Fenbendazole (Panacur)],17.8% and 31.8%,32.8%,27.3%,10.4%,9.32%,4.51%,9.8%,12.7%
C[C@@](Cc1ccc(O)c(O)c1)(NN)C(=O)O [Carbidopa],103% and 92.2%,101%,92.1%,98.2%,93.3%,98.4%,93.9%,107%
N#Cc1cc(-c2n[nH]c(-c3ccncc3)n2)ccn1 [Topiroxostat],90.1% and 106%,94%,104%,111%,104%,103%,98.8%,100%
O=NN(CCCl)C(=O)NC1CCCCC1 [Lomustine (CeeNU)],95% and 113%,111%,100%,99.9%,84%,97.9%,97.2%,105%
CC(C)c1nc(CN(C)C(=O)N[C@H](C(=O)N[C@@H](Cc2ccccc2)C[C@H](O)[C@H](Cc2ccccc2)NC(=O)OCc2cncs2)C(C)C)cs1 [Ritonavir],89.2% and 88.4%,82.6%,81.9%,95%,81.8%,88.3%,102%,89.3%
C=CC[N+]1([C@H]2C[C@H]3[C@@H]4CC[C@H]5C[C@H](O)[C@@H](N6CCOCC6)C[C@]5(C)[C@H]4CC[C@]3(C)[C@H]2OC(C)=O)CCCC1 [Rocuronium bromide],98.3% and 90.4%,91.2%,90.3%,95.3%,103%,96.7%,88.1%,99.3%
Nc1ncnc2c1c(-c1cccc(OCc3ccccc3)c1)cn2C1CC(CN2CCCC2)C1 (stereo unspecified),85.5% and 90.3%,88.4%,47.1%,40.6%,39.4%,55.1%,35.1%,41.8%
CN(C)Cc1ccc(-c2nc3cccc4c3n2CCNC4=O)cc1,108% and 106%,110%,76.7%,78.9%,65.5%,34.3%,55.2%,67.9%
Cc1[nH]c2ccccc2c1CCNCc1ccc(/C=C/C(=O)NO)cc1 [Panobinostat (LBH589)],1.37% and 8.1%,2.36%,3.16%,7.58%,0.67%,0.53%,1.13%,1.48%
CCc1cc2c(cc1CC)CC(NC[C@H](O)c1ccc(O)c3[nH]c(=O)ccc13)C2 [Indacaterol Maleate],68.6% and 83.2%,75.8%,73.3%,77%,62%,71.2%,52.5%,60.1%
Nc1nc(Nc2ccc(S(N)(=O)=O)cc2)nn1C(=O)c1c(F)cccc1F,41.2% and 43.9%,31.2%,10.8%,7.19%,3.09%,0.41%,2.63%,12%
COc1cc(C(=O)N2CCC(N3CCN(C)CC3)CC2)ccc1Nc1ncc2c(n1)N(C)c1ccccc1C(=O)N2C,49.8% and 57.1%,61.2%,26.9%,31.8%,16.3%,20.6%,10.9%,21.2%
C1CCN2C[C@@H]3C[C@@H](CN4CCCC[C@@H]34)[C@H]2C1 [Sparteine],95% and 97.6%,91.1%,96.8%,94.9%,99%,94.8%,97.5%,94.3%
Cc1cc(F)c(Nc2ncnc3cc(OCc4ccccc4)ccc23)cc1O,82.7% and 95.5%,94.6%,73.6%,97.9%,93.3%,102%,71.2%,81%
COC(=O)[C@@]1(C)CC[C@]2(C(=O)O)CC[C@]3(C)C(=CC[C@@H]4[C@@]5(C)C[C@H](O)[C@H](O[C@@H]6OC[C@@H](O[C@@H]7O[C@H](CO)[C@@H](O)[C@H](O)[C@H]7O)[C@H](O)[C@H]6O)[C@@](C)(CO)[C@@H]5CC[C@]43C)[C@@H]2C1 [Esculentoside A],110% and 105%,105%,104%,108%,108%,107%,96.8%,105%
Cc1cc(C)cc(NC(=O)Cc2ccc(OC(C)(C)C(=O)O)cc2)c1 [Efaproxiral sodium],102% and 99.1%,99.9%,109%,119%,110%,103%,106%,116%
CCCc1cc(-c2nc(-c3ccc(C)cc3)cs2)ccn1 [Fatostatin],22.9% and 30.5%,39%,46.2%,36%,51.6%,35.5%,34.2%,35.4%
CCCCCCCCCCCCCCCC(=O)O[C@@H]1[C@@H](O)[C@@H](O)[C@@H]([C@H](NC(=O)[C@@H]2C[C@@H](CCC)CN2C)[C@H](C)Cl)O[C@@H]1SC [Clindamycin palmitate HCl],90.7% and 98.9%,94.8%,103%,108%,101%,105%,93.6%,101%
C/C(=N\NC(=O)c1cccc(S(=O)(=O)N2CCOCC2)c1)c1cc(Cl)ccc1O,57.4% and 51.4%,37%,20.1%,24.4%,6.59%,1.96%,10.8%,11.4%
O=C(O)c1c[nH]c2cc(Cl)c(-c3ccc(C4(O)CCC4)cc3)cc12,91.2% and 101%,95.2%,92.8%,115%,106%,102%,86.5%,96.9%

SMILES,cell viability (K562; SRSF2 genotype: SRSF2 P95H/wt),cell viability (K562; SRSF2 genotype: SRSF2 wt/wt),cell viability (MARIMO; SRSF2 genotype: SRSF2 P95H/wt),cell viability (MARIMO; SRSF2 genotype: SRSF2 wt/wt),cell viability (MOLM14; SRSF2 genotype: SRSF2 P95H/wt),cell viability (MOLM14; SRSF2 genotype: SRSF2 wt/wt),cell viability (OCI-AML2; SRSF2 genotype: P95H/wt),cell viability (OCI-AML2; SRSF2 genotype: wt/wt)
CC(=O)OC1CC2(C)C(CC(O)C3C4(C)CCC(O)C(C)C4CCC32C)C1=C(CCC=C(C)C)C(=O)O (stereo unspecified) [Fusidine],96.3% and 99.9%,89.4%,97.5%,98%,98.9%,96.8%,94.2%,99.2%
OCc1c[nH]c2ccccc12 [Indole-3-carbinol],102% and 107%,99.8%,105%,113%,95.1%,104%,105%,106%
CCC(=O)Nc1cccc(Oc2nc(Nc3ccc(N4CCN(C)CC4)cc3OC)ncc2Cl)c1,90.9% and 97.3%,90.6%,70.3%,68.3%,39.9%,40.7%,61.2%,59.2%
OCCn1cc(-c2cnc3nnn(Cc4ccc5ncccc5c4)c3n2)cn1,96.9% and 99.3%,104%,105%,102%,99.4%,100%,97.9%,97.9%
CC(C)=CC[C@@H](O)C1=CC(=O)c2c(O)ccc(O)c2C1=O [Shikonin],1.68% and 0.52%,0.87%,0.3%,0.35%,0.44%,0.28%,0.19%,0.25%
Cc1ccc(S(=O)(=O)Nc2nc3ccccc3nc2Nc2ccc3nsnc3c2)cc1 [XL147 analogue],95.3% and 101%,105%,97.6%,104%,99.2%,98.7%,101%,94.5%
"Nc1nc2cc(-c3ccc4ncc(C(=O)N5CCOCC5)n4c3)ccc2o1 [Serabelisib (INK-1117,MLN-1117,TAK-117)]",92.2% and 98.4%,84.2%,64.5%,72.4%,57.7%,65.2%,53%,65.4%
O=C1CN(/N=C/c2ccc(-c3ccc([N+](=O)[O-])cc3)o2)C(=O)N1 [Dantrolene sodium hemiheptahydrate],93.8% and 97.3%,104%,96.4%,104%,100%,101%,100%,94.3%
COC1(c2sc3c(N4CCOCC4)nc(-c4cnc(N)nc4)nc3c2C)COC1,40.8% and 45.4%,40.3%,47.9%,38%,26.3%,24.1%,4.68%,16.4%
CCC(CC)n1ccc2c(C(=O)NCc3c(C)cc(C)[nH]c3=O)cc(C#N)cc21,107% and 101%,95.5%,103%,112%,100%,100%,95%,102%
COc1ccccc1N1CCN(CCN2C(=O)CC3(CCCC3)CC2=O)CC1 [BMY 7378 Dihydrochloride],98.9% and 100%,91.1%,95.3%,106%,99.9%,95.2%,89.4%,105%
CC(C)CCNC(=O)[C@H](CC(C)C)NC(=O)[C@H]1O[C@@H]1C(=O)O [Loxistatin Acid (E-64C)],107% and 106%,100%,102%,104%,101%,104%,106%,105%
CC(C)NCC(O)COc1ccc(CCOCC2CC2)cc1 (stereo unspecified) [Betaxolol hydrochloride (Betoptic)],97.5% and 96.6%,94.3%,103%,107%,99.5%,99.7%,91.2%,99.6%
Cc1cc(O)cc(O)c1 [Orcinol],110% and 104%,104%,100%,98.8%,113%,107%,98.7%,107%
O=C(N/N=C/c1cc(O)c(O)cc1O)c1cc2ccccc2cc1O [Dyngo-4a],78.9% and 81.5%,78%,67.3%,89.5%,64.9%,72%,85.1%,79.3%
Cc1nc(Nc2ncc(C(=O)Nc3c(C)cccc3Cl)s2)cc(N2CCN(CCO)CC2)n1 [Dasatinib Monohydrate],23.6% and 40.6%,28.3%,67.5%,70.5%,38.8%,39%,33.3%,43.3%
O=S(=O)(c1ccccc1)c1cnc2c(N3CCNCC3)cccc2c1,93.9%,94.6%,95%,95%,98.7%,100%,101%,93.2%
COc1cc2nc(N3CCCC3)nc(NCCCCCN3CCCC3)c2cc1OC,2.75% and 3.32%,4.26%,9.85%,3.33%,0.26%,0.27%,0.31%,0.37%
CC(C)(C)c1cc(O)c(C(C)(C)C)cc1O,97% and 97.5%,95.7%,73.4%,92.5%,88.8%,93.5%,86.2%,93.3%
CC(C)(C)C[C@@H]1N[C@@H](C(=O)N[C@H]2CC[C@H](O)CC2)[C@H](c2cccc(Cl)c2F)[C@]12C(=O)Nc1cc(Cl)ccc12,76.2% and 81.8%,74.8%,84.9%,83.6%,0.31%,0.33%,0.34%,8.97%
O=C(O)[C@]1(Cc2cccc(Nc3nccs3)n2)CC[C@@H](Oc2cccc(Cl)c2F)CC1,17.3% and 19.3%,18.6%,66.6%,68.2%,27.7%,20.6%,17.8%,24.8%
